Screening results deposited in PubChem by National Center for Advancing Translational Sciences (NCATS).
Most compounds without a hit are left out; they make up all but 10% or so of the library.
3T3 cytotox: Cytotoxic Profiling in NIH 3T3 Cell Line of Diverse Libraries Using Quantitative High-Throughput Screening; AID 1345082, 2018; 4.3% of 94,000 active; NIH 3T3 viability, CellTiter-Glo ATP luminescence, 48-72 h; Potency, µM (doses to about 96.7 µM), actives largely listed as inhibitors; note: nearly all actives have a fitted effect of over 55% in size
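ATP-dependent luminescence (CellTiter-Glo) served as the viability signal for NIH 3T3 cells treated with compound for 48 or 72 hr at 37 °C.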
Luciferase inh: Firefly luciferase inhibition profiling of diverse chemical library using quantitative high-throughput screening. purified P. pyralis luciferase, luminescence, biochemical. 2.5% of 76,000 active. Potency, µM (top dose mostly 115 µM), most hits filed as inhibitors. Luciferin 4-monooxygenase (Photinus pyralis), P08659; note: nearly all actives have a fitted effect of over 65% in size
Target sequence (P08659 whole entry, looked up): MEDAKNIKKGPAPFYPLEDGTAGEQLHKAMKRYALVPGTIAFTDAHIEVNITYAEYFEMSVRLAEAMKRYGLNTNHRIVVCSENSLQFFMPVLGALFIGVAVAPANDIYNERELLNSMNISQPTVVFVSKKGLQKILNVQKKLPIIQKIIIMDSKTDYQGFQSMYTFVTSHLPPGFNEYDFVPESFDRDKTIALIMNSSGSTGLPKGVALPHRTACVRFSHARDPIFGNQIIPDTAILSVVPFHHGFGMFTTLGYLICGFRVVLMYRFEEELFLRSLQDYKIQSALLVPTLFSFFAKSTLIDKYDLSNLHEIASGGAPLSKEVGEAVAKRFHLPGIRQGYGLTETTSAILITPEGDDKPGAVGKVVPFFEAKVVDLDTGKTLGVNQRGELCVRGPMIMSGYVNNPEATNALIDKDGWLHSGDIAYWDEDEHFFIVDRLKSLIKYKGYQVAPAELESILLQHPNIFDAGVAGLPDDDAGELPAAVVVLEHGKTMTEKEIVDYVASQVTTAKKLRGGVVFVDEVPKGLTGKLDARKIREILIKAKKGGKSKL
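Luminescence read by CCD imager after adding enzyme (10nM final) to wells holding compound, titrated in qHTS. Substrates 10uM each D-luciferin and ATP; buffer 50mM Tris acetate pH 7.5, 10mM Mg acetate, Tween-20, BSA.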
GPT2 inh: Primary qHTS assay for inhibitors of Glutamate pyruvate transaminase 2 (GPT2); Alanine aminotransferase 2 (Homo sapiens), Q8TD30; Recombinant GPT2, coupled pyruvate oxidase/HRP Amplex Red fluorescence; 0.25% of 100,000 active; Potency, µM (series often up to 57.7 µM), usual class: inhibitors; note: nearly all actives have a fitted effect of over 60% in size
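Inhibition is scored from Amplex Red fluorescence generated when pyruvate oxidase and HRP act on pyruvate released by GPT2. Reactions contain 10ng/uL enzyme, 250uM a-KG and 2mM L-alanine and run 30 min at room temperature.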
hNpr1 antagonist: Natriuretic polypeptide receptor (hNpr1) antagonism - Primary qHTS. Atrial natriuretic peptide receptor 1 (Homo sapiens), P16066. HEK293 hNpr1 GloSensor cGMP, ANP-stimulated luminescence. Potency, µM (highest dose often 46.3 µM), most hits filed as inhibitors. 1.6% of 76,000 active. AID 1347048, 2019; calls by dose curve; note: nearly all actives have a fitted effect of over 60% in size
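HEK293 cells stably expressing human Npr1 and cGMP GloSensor pGS-40F, loaded 2 h with 2% GloSensor reagent, given compound 30 min at room temperature. Luminescence read before and 20 min after 0.1 nM hNppA.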
HEK cytotox: Cytotoxic Profiling in HEK 293 Cell Line of Diverse Libraries Using Quantitative High-Throughput Screening; 6.6% of 94,000 active; Potency, µM (highest dose often 115 µM), most hits filed as inhibitors; HEK 293 viability, ATP luminescence (CellTiter-Glo), 48-72 h; note: nearly all actives have a fitted effect of over 60% in size
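Cytotoxicity was scored by loss of ATP-coupled luminescence (CellTiter-Glo) in HEK 293 cells. Compound treatment ran 48 or 72 hr at 37 degree Celsius, 5% CO2, 95% humidity.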
Large screens that a line does not name were inactive; ! = not active in a repeat. Unless noted, calls come from the whole dose curve; as a rule, active = well fitted curve in the direction sought with a large enough effect; inconclusive = small, poorly fitted or top-dose-only effect, or another doubt; inactive = no such curve, though single readings can be large; an effect the other way counts as inactive or inconclusive.

Cn1ccc(C(=O)N2CC(CNC(=O)Nc3ccccc3)C3(C2)CN(c2ccccc2)C3)n1 (stereo unspecified)	3T3 cytotox inconclusive
O=C(CN1CCCCCCC1)N1CCn2nc(Cc3ccccc3)cc2C1	3T3 cytotox inconclusive
COc1ccccc1OCCC1CCN(C(=O)Cc2c[nH]c3ccccc23)C1 (stereo unspecified)	3T3 cytotox inconclusive, HEK cytotox inconclusive
COCCn1ccc2c(C3=CCOCC3)nc(-c3ccc4cn[nH]c4c3)cc21	3T3 cytotox inconclusive, HEK cytotox inconclusive
O=C(Nc1cc(-c2ccncc2)nn1-c1ccccc1)c1ccc(C(F)(F)F)cc1	3T3 cytotox 32µM, HEK cytotox inconclusive (no result: Luciferase inh, hNpr1 antagonist)
COc1ccc(C2Cn3nnc(C(=O)N4CCN(C(=O)c5c(F)cccc5F)CC4)c3CO2)cc1 (stereo unspecified)	3T3 cytotox inconclusive, HEK cytotox inconclusive
COc1ccc(C(=O)N2CCN(c3nccc(Nc4ccccc4Cl)n3)CC2)cc1	3T3 cytotox inconclusive, HEK cytotox inconclusive (no result: Luciferase inh, hNpr1 antagonist)
NCC(=O)N1CCC2(CC1)CN([S+](=O)([O-])c1ccccc1)CCO2	none (no result: Luciferase inh, hNpr1 antagonist)
CCOCCCNCc1ccc(-c2ccccc2)o1	none
O=C(NCCc1ccncc1)C1CN(C(=O)CCC2CCCC2)CC12CCOCC2 (stereo unspecified)	none
COc1ccccc1-c1cnc(NC(=O)c2ccc(F)c(Cl)c2)c2c1CCO2	3T3 cytotox inconclusive, Luciferase inh 18µM, HEK cytotox inconclusive
Cc1ccccc1CNC[C@H]1Cn2c(-c3ccccc3)cnc2CO1	3T3 cytotox inconclusive, HEK cytotox 112µM
CCc1ccc(CNC(=O)CCC2CCCN(S(=O)(=O)c3ccccc3C)C2)cc1 (stereo unspecified)	3T3 cytotox inconclusive, HEK cytotox 40µM
c1csc(-c2nc3nccc(-c4ccsc4)n3n2)c1	3T3 cytotox inconclusive, HEK cytotox inconclusive
O=C(NCc1nnc2c(-c3nc(C4CC4)no3)cccn12)c1ccc(F)c(Cl)c1	none
COc1ccc(Cc2nc3nccc(-c4ccc(OC)c(OC)c4)n3n2)cc1	3T3 cytotox 14µM, HEK cytotox inconclusive
CC(C)CNc1ccc2c(n1)C(C)(C(=O)NC1CCC(O)CC1)CN(Cc1ccccc1)C2 (stereo unspecified)	3T3 cytotox 45µM, HEK cytotox inconclusive
CCn1c(CN2CCN(c3nc4ccccc4s3)CC2)nnc1C1CC(N)C1 (stereo unspecified)	none
COc1ccc(CCc2nc3nccc(-c4ccc(OC)c(OC)c4)n3n2)cc1	3T3 cytotox inconclusive, Luciferase inh inconclusive, HEK cytotox 35µM
CC(C)CN1C(=O)CCc2cc(NC(=O)c3ccc(N(C)C)cc3)ccc21	3T3 cytotox inconclusive, Luciferase inh inconclusive, HEK cytotox 28µM
CCCCn1c(=O)c(C(=O)NC2CCCc3ccccc32)nc2cccnc21 (stereo unspecified)	3T3 cytotox 35.5µM, HEK cytotox 39.8µM (no result: Luciferase inh, hNpr1 antagonist)
COc1ccccc1CC(=O)N1CCCc2ncc(C(=O)Nc3ccc(OC)c(OC)c3)cc21	HEK cytotox inconclusive
CN1CCN([C@@H]2[C@H](O)[C@H](CO)O[C@@H]2CN(Cc2ccc(Cl)cc2)Cc2cccc(Cl)c2)CC1	3T3 cytotox 28µM, hNpr1 antagonist inconclusive, HEK cytotox inconclusive
COc1ccc(Cn2c3c(c(=O)n2Cc2ccccc2)CCN(C(=O)C2CCOCC2)C3)cc1	3T3 cytotox 25µM
COCc1ccc(CNCc2cccnc2N2CCCC(O)C2)o1 (stereo unspecified)	none
COCCOC1CCN(C(=O)c2sc(C)nc2C)CC1	Luciferase inh 35µM
CN(C)C(=O)c1ccc(-c2ncc3c(n2)OCCN(Cc2ccc(F)cc2F)C3=O)cc1	Luciferase inh 45µM, GPT2 inh inconclusive, HEK cytotox inconclusive
CC(=O)N[C@H]1C[C@@H](c2nc(-c3ccc4c(c3)OCO4)no2)N(C)C1	none
COc1ccccc1-c1ccc(CN2C3CCC2CN(C(C)C)C3)cc1	3T3 cytotox inconclusive, HEK cytotox inconclusive
O=C(NCc1ccc(Cl)cc1)c1c[nH]c2cccnc12	3T3 cytotox 16µM, HEK cytotox 35µM (no result: Luciferase inh, hNpr1 antagonist)
O=C(NCc1ccc(F)cc1)c1noc(-c2ccc3c(c2)OCO3)n1	Luciferase inh inconclusive
COc1ccc(-c2cn3cc(C(=O)NCC4CC4)nc3s2)cc1	3T3 cytotox 50.1µM, HEK cytotox 63.1µM (no result: Luciferase inh, hNpr1 antagonist)
O=[N+]([O-])c1cccc(-c2noc([C@@H]3Cc4nc[nH]c4CN3)n2)c1	Luciferase inh 45µM!, HEK cytotox inconclusive
O=C(Cc1cccc(Cl)c1)N1CCCC(c2nn(-c3cccc(Cl)c3)c(=O)[nH]2)C1 (stereo unspecified)	3T3 cytotox inconclusive, HEK cytotox inconclusive
COC(=O)[C@H](Cc1ccc(OC)cc1)NC(=O)[C@@H]1CN(S(C)(=O)=O)CCN1C(C)=O	none
CC(C)NC(=O)c1nc(-c2ccc(Cl)nc2)c2ccccn12	3T3 cytotox 35µM, HEK cytotox inconclusive (no result: Luciferase inh, hNpr1 antagonist)
COc1ccc(NC(=O)c2cnc3c(c2)N(C(=O)Cc2cccc(C(F)(F)F)c2)CCC3)cc1OC	3T3 cytotox inconclusive, HEK cytotox inconclusive
Cc1noc(C)c1-c1cc2cc(C(C)C)oc2c(-c2c(C)noc2C)n1	3T3 cytotox inconclusive, HEK cytotox inconclusive
c1cc(Cn2ccc3c(N4CCOCC4)nc(-c4ccc5cn[nH]c5c4)cc32)ccn1	3T3 cytotox 25µM, HEK cytotox 40µM
CNC(=O)[C@H]1C[C@]2(CCCCN(CCOC)C2=O)N(C(C)=O)[C@H]1c1ccccc1	3T3 cytotox inconclusive (no result: Luciferase inh, GPT2 inh, hNpr1 antagonist)
CN(Cc1ccccc1)C(=O)C1CCCN(Cc2cccc(-c3ccsc3)c2)C1 (stereo unspecified)	3T3 cytotox inconclusive, HEK cytotox 40µM (no result: Luciferase inh, GPT2 inh, hNpr1 antagonist)
Cc1ccc(-c2cccc(CN3CCCC3C(=O)NCc3cccc(C(F)(F)F)c3)c2)cc1Cl (stereo unspecified)	3T3 cytotox 39.8µM, HEK cytotox 39.8µM (no result: Luciferase inh, GPT2 inh, hNpr1 antagonist)
Cc1noc(C)c1-c1cc(-c2ccc(CN(C)C)cc2)cn2cncc12	3T3 cytotox 28µM, HEK cytotox inconclusive
COc1ccc2[nH]c(C[C@@H]3C[C@@H](C(C)C)[C@H](CNC(C)=O)C=C3C)nc2n1	3T3 cytotox inconclusive, HEK cytotox 71µM
